Source: PubChem BioAssay (several laboratories)
MEKK3 PB1 HTS: MEKK3-MEK5 PB1 interaction, increase or decrease; bead-based flow cytometry, Alexa488-MEK5 binding to MEKK3; actives lie on both sides; 0 = blocked by unlabeled MEK5, 100 = vehicle; binding response (% of control), % at 10 µM; hit rate 1.4% among 290,000; AID 1529;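 active = binding response more than 3 SD above or below the average of its plate-row segment, actives on both sides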;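 note: Alexa488 bead fluorescence after subtracting the streptavidin-only scavenger bead signal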
Target sequence (Q99759 whole entry, looked up): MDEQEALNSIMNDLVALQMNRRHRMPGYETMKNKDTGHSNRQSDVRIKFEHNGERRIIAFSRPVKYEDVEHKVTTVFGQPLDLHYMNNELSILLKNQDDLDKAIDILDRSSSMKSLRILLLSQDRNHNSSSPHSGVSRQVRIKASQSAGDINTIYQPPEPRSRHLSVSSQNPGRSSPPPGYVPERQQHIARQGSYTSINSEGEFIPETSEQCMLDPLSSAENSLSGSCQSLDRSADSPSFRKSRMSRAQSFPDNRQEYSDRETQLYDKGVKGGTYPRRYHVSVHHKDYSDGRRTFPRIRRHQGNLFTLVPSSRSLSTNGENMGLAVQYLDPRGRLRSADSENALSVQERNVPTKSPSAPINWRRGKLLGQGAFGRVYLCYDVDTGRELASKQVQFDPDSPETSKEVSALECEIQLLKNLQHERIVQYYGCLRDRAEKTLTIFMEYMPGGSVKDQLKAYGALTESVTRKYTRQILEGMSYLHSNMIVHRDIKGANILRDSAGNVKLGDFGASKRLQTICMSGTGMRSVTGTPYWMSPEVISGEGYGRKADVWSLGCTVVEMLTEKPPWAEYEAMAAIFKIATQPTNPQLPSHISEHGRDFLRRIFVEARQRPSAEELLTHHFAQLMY
MEKK2wt PB1 HTS: raises or lowers MEK5 binding to wildtype human MEKK2 PB1 domain; binding response (% of control), % at 10 µM; hit rate 1.1% among 290,000; bead flow cytometry, Alexa488-MEK5 binding to MEKK2 WT; actives lie on both sides; in the data active = binding response below about 67% or above about 130%
Pf gametocyte: kills late stage P. falciparum gametocytes | AID 743093 | inhibition, % at 10.9 µM | hit rate 0.065% among 150,000 | P. falciparum stage V gametocytes, ATP luminescence, 24 h;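 active = inhibition above the mean plus 3 SD of compounds within the control limits, set per campaign, cut at about 38% in these data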;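 note: 0% = DMSO wells and 100% = medium only without gametocytes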
Arbovirus inh: blocks arbovirus infection. AID 1251. hit rate 0.37% among 200,000. inhibition, % at 10 µM. arbovirus infection cell-based antiviral screen; in the data active = inhibition above about 30%
MEKK2mut PB1 HTS: signal of MEK5 binding to mutant human MEKK2 PB1 domain; bead flow cytometry, Alexa488-MEK5 binding to MEKK2 mutant; percent response, % at 10 µM; hit rate 0.35% among 290,000; AID 1530; in the data active = percent response above about 24%, passing the limit was not always enough
MEKK2wt confirm: raises or lowers MEK5 binding to wildtype human MEKK2, retest | shares compounds with MEKK3 PB1 HTS | bead flow cytometry, Alexa488-MEK5 binding to MEKK2 WT; actives lie on both sides | binding response (% of control), % at 10 µM | hit rate 2.4% among 5,900; in the data active = binding response below about 16% or above about 210%; inactive = in between
MEKK2mut confirm: signal of MEK5 binding to mutant human MEKK2, retest; hit rate 2% among 5,900; shares compounds with MEKK3 PB1 HTS; percent response, % at 10 µM; AID 1893; bead flow cytometry, Alexa488-MEK5 binding to MEKK2 mutant; in the data active = percent response mostly above about 71%, no sharp cut-off; inactive = mostly below about 38%;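 note: higher means compound restores mutant binding toward wildtype level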
MEKK3 confirm: confirmation of inhibitors of MEK5 binding to human MEKK3; shares compounds with MEKK3 PB1 HTS; bead flow cytometry, Alexa488-MEK5 binding to MEKK3; hits give low values; binding response (% of control), % at 10 µM; hit rate 1.8% among 5,900;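 active = binding response below 72% of control, or above a set upper limit, though filed actives all read lower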;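 note: 100% = DMSO only wells and 0% = binding blocked by excess unlabeled MEK5; lower values mean stronger disruption of MEK5 binding to MEKK3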
The depositor's hits bear a star; [ ] = dose if it differs, or a comment. Most compounds without a hit are left out; they make up all but 2.4% or so of the library.

COC(=O)CCC(=O)OC1(C)C(=O)C=C2C=C(C3CC3)N(C3CCCC3)C=C2C1=O (centres undefined) was read as MEKK3 PB1 HTS 122.0, MEKK2wt PB1 HTS 149.0*, Pf gametocyte -0.6, MEKK2mut PB1 HTS 4.0, MEKK2wt confirm 100.0, MEKK2mut confirm 7.0 and MEKK3 confirm 104.0.
Screening CCc1ccc2nc(Nc3ccc(OC)cc3OC)c(C#N)cc2c1 returned MEKK3 PB1 HTS 91.0, MEKK2wt PB1 HTS 84.0, Pf gametocyte -2.7, Arbovirus inh 0.8 and MEKK2mut PB1 HTS -13.0.
For CCCc1c(C)nc2ccccc2c1SCCC#N the results were MEKK3 PB1 HTS 60.0*[inhibitor], MEKK2wt PB1 HTS 93.0, Pf gametocyte 19.0, Arbovirus inh 28.2, MEKK2mut PB1 HTS 0.0, MEKK2wt confirm 95.0, MEKK2mut confirm 0.0 and MEKK3 confirm 98.0.
Screening COc1ccc2nc(N(CCN(C)C)C(=O)c3ccc4ccccc4c3)sc2c1 returned MEKK3 PB1 HTS 101.0, MEKK2wt PB1 HTS 132.0 and MEKK2mut PB1 HTS 8.0.
For CN(C)c1ccc(NS(=O)(=O)c2ccc(Cl)cc2)cc1 the results were MEKK3 PB1 HTS 135.0*, MEKK2wt PB1 HTS 102.0, Arbovirus inh -12.8, MEKK2mut PB1 HTS 3.0, MEKK2wt confirm 99.0, MEKK2mut confirm -3.0 and MEKK3 confirm 97.0.
`NC(=O)COC(=O)c1cc(-c2cccs2)nn1-c1ccccc1` gave MEKK3 PB1 HTS 136.0*, MEKK2wt PB1 HTS 115.0, Pf gametocyte 10.0, Arbovirus inh 19.6, MEKK2mut PB1 HTS 0.0, MEKK2wt confirm 101.0, MEKK2mut confirm 4.0 and MEKK3 confirm 100.0.
Screening O=C(NCc1ccccn1)c1ccc(Cn2c(=S)[nH]c3ccc(Br)cc3c2=O)cc1 returned MEKK3 PB1 HTS 97.0, MEKK2wt PB1 HTS 91.0, Pf gametocyte -6.1, Arbovirus inh -9.6 and MEKK2mut PB1 HTS -7.0.
`CCN(CC)CCNC(=S)Nc1ccc2nc(N3CCN(CC)CC3)cc(C)c2c1` gave MEKK3 PB1 HTS 103.0, MEKK2wt PB1 HTS 124.0 and MEKK2mut PB1 HTS 13.0.
`Cc1c(Cc2ccc3c(c2)OCO3)sc(NC(=O)c2ccccc2)c1C(N)=O` gave MEKK3 PB1 HTS 75.0*[inhibitor], MEKK2wt PB1 HTS 81.0, Arbovirus inh -10.8, MEKK2mut PB1 HTS -7.0, MEKK2wt confirm 97.0, MEKK2mut confirm -1.0 and MEKK3 confirm 100.0.
For O=C1CCCC2=C1C(c1ccncc1)c1c(nc(SCc3ccccc3Cl)[nH]c1=O)N2 (centres undefined) the results were MEKK3 PB1 HTS 106.0, MEKK2wt PB1 HTS 105.0, Pf gametocyte -23.7, Arbovirus inh 7.4 and MEKK2mut PB1 HTS 8.0.
Screening Cn1c(SCC(=O)NC2CCCCC2)nnc1-c1ccccc1O returned MEKK3 PB1 HTS 102.0, MEKK2wt PB1 HTS 106.0 and MEKK2mut PB1 HTS 6.0.
For COc1ccc(OC)c(N/C(=N/C(=S)Nc2ccccc2)Nc2nc(C)cc(C)n2)c1 the results were MEKK3 PB1 HTS 48.0*[inhibitor], MEKK2wt PB1 HTS 54.0, Pf gametocyte 1.1, MEKK2mut PB1 HTS -49.0, MEKK2wt confirm 88.0, MEKK2mut confirm -4.0 and MEKK3 confirm 99.0.
`NC1=NC[C@H](Cc2ccc(O)cc2)N1CCC12CC3CC(CC(C3)C1)C2` gave MEKK3 PB1 HTS 108.0, MEKK2wt PB1 HTS 138.0*, Pf gametocyte -24.0, MEKK2mut PB1 HTS 21.0, MEKK2wt confirm 128.0, MEKK2mut confirm 8.0 and MEKK3 confirm 100.0.
For O=C(NCCCn1ccnc1)/C(=C/c1ccco1)NC(=O)c1ccco1 the results were MEKK3 PB1 HTS 66.0*[inhibitor], MEKK2wt PB1 HTS 70.0, Pf gametocyte 8.6, MEKK2mut PB1 HTS -11.0, MEKK2wt confirm 101.0, MEKK2mut confirm 2.0 and MEKK3 confirm 105.0.
Screening O=C(Nc1cc(-c2ccccc2)nn1-c1ccccc1)c1ccccc1F returned Pf gametocyte -9.8.
CN(C)CCCN(C(=O)/C=C/c1cccs1)c1nc2ccc(F)cc2s1 was read as MEKK3 PB1 HTS 107.0, MEKK2wt PB1 HTS 152.0*, Pf gametocyte -1.8, Arbovirus inh 0.7, MEKK2mut PB1 HTS 30.0, MEKK2wt confirm 149.0, MEKK2mut confirm 30.0 and MEKK3 confirm 108.0.
CC1(C)Cc2ccccc2/C(=C/C(=O)N2CCCCCC2)N1 was read as MEKK3 PB1 HTS 79.0*[inhibitor], MEKK2wt PB1 HTS 85.0, Pf gametocyte 0.1, Arbovirus inh -1.6, MEKK2mut PB1 HTS -9.0, MEKK2wt confirm 103.0, MEKK2mut confirm 3.0 and MEKK3 confirm 102.0.
O=C(C[n+]1cnn(CC(=O)c2ccc(Cl)cc2Cl)c1)c1ccc([N+](=O)[O-])cc1 was read as MEKK3 PB1 HTS 101.0, MEKK2wt PB1 HTS 157.0*, Pf gametocyte 7.9, Arbovirus inh -37.2, MEKK2mut PB1 HTS 24.0, MEKK2wt confirm 122.0, MEKK2mut confirm 5.0 and MEKK3 confirm 105.0.
COc1ccc(-c2cn3cc([N+](=O)[O-])ccc3n2)cc1OC was read as MEKK3 PB1 HTS 75.0*[inhibitor], MEKK2wt PB1 HTS 90.0, Pf gametocyte 2.5, Arbovirus inh 1.2, MEKK2mut PB1 HTS -1.0, MEKK2wt confirm 112.0, MEKK2mut confirm 11.0 and MEKK3 confirm 107.0.
`CCc1nnc(NC(=O)CSc2nnc(-c3ccncc3)n2C)s1` gave MEKK3 PB1 HTS 2.0*[inhibitor], MEKK2wt PB1 HTS 1.0*[inhibitor], Pf gametocyte 15.7, Arbovirus inh 0.2, MEKK2mut PB1 HTS 1.0, MEKK2wt confirm 103.0, MEKK2mut confirm -1.0 and MEKK3 confirm 102.0.
`O=C(NCCCn1ccnc1)/C(=C\c1cccnc1)NC(=O)c1ccco1` gave MEKK3 PB1 HTS 97.0, MEKK2wt PB1 HTS 94.0, Pf gametocyte 16.2, Arbovirus inh 3.5 and MEKK2mut PB1 HTS -4.0.
For Cc1[nH]c2ccccc2c1/C=N/NC(=O)c1cccs1 the results were MEKK3 PB1 HTS 98.0, MEKK2wt PB1 HTS 88.0, Pf gametocyte 8.7, Arbovirus inh -16.0, MEKK2mut PB1 HTS 128.0*, MEKK2wt confirm 104.0, MEKK2mut confirm 2.0 and MEKK3 confirm 98.0.
`CNC(=O)C1CC(=O)N(CCc2ccccc2)C(=Nc2ccc(OC)cc2)S1` (centres undefined) gave MEKK3 PB1 HTS 115.0, MEKK2wt PB1 HTS 103.0, Arbovirus inh 4.0 and MEKK2mut PB1 HTS -4.0.
